Assay outcomes: PubChem, National Center for Advancing Translational Sciences (NCATS)
aSyn yeast inh: qHTS of alpha-syn Inhibitors | Yeast expressing alpha-synuclein, growth rescue, BacTiter-Glo, 24 h | AID 652106, 2013 | 370,000 compounds, 0.14% hits | Potency, µM (series often up to 46.1 µM), hits mostly activators; note: nearly all actives have a fitted effect of over 65% in size
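Readout is rescue of growth in alpha-synuclein-expressing yeast, so inhibitors of toxicity appear as activators. Growth after 24 hr at 30 deg C in galactose medium is quantified by luminescence.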
FUS yeast rescue: qHTS for Suppressors of FUS Proteinopathy: Primary screen using FUS-linked yeast assay; 390,000 compounds, 0.24% hits; Potency, µM (series often up to 76.6 µM), most hits filed as activators; S. cerevisiae FUS-expressing, growth rescue, OD600, 24 h; note: nearly all actives have a fitted effect of over 55% in size
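Toxicity suppression screen in FUS-yeast. Cells induced with 2% galactose, starting OD 0.005, treated 24hr at 30C with compounds at multiple final concentrations; growth by OD600.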
TDP-43 yeast inh: qHTS of TDP-43 Inhibitors | TDP-43 expressing yeast growth rescue, BacTiter-Glo, 24 h | Potency, µM (doses to about 46.1 µM), usual class: activators | 410,000 compounds, 1.8% hits | AID 652104, 2013; note: nearly all actives have a fitted effect of over 50% in size
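In this qHTS, compounds that restore growth of yeast expressing TDP-43 appear as activators. Cells (OD600=0.02, galactose medium, raffinose-pregrown) are incubated with compound 24 hr at 30 deg C and growth is quantified by BacTiter-Glo.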
Chronic BCR inh: qHTS Assay to Find Inhibitors of Chronic Active B-Cell Receptor Signaling; ABC-DLBCL IkBa-CBG/CBR reporter, luminescence ratio, 4 h; 340,000 compounds, 0.05% hits; AID 493014, 2011; Potency, µM (highest dose often 46.1 µM), most hits filed as inhibitors; active = well fitted inhibition curve with a large enough effect in the signal ratio, with a control signal flat, not every such curve was filed as active; inconclusive = small, poorly fitted or top-dose-only effect, or effect the other way, or a change in a side signal; the % refers to the signal ratio
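Cell line TMD8 (human ABC DLBCL), stably expressing tet-inducible CBG68-IkBa fusion and CBR; IMDM/0.5% FBS; cpd up to 46 uM; dox induction, 4 h, 37C/5% CO2; dual luminescence; green/red ratio; MG132 control.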
uPA surface inh: qHTS for Inhibitors of Cell Surface uPA Generation; cell surface uPA generation assay, qHTS; 330,000 compounds, 0.31% hits; Potency, µM (highest dose often 38.3 µM), most hits filed as inhibitors; active = well fitted inhibition curve with a large enough effect; inconclusive = small, poorly fitted or top-dose-only effect; inactive = no such curve, though single readings can be large or run the other way; tested in mouse RAW 264.7 cells; note: nearly all actives have a fitted effect of over 55% in size
Abeta rescue: qHTS for compounds that reverse cellular toxicity of Amyloid beta (A-beta) peptide in yeast: Primary Screen; yeast expressing A-beta42, growth rescue, OD600, 48 h; response scale: 0% DMSO, 100% iron-clioquinol control; Potency, µM (highest dose often 46.1 µM), actives largely listed as activators; 410,000 compounds, 0.063% hits; note: nearly all actives have a fitted effect of over 55% in size
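Growth rescue measured by 600 nm absorbance after 48 h yeast culture at 30 C with compound. Values normalized between DMSO and an equimolar ferric chloride plus clioquinol control.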
Hits are given with their value; 0 = inactive; ? = inconclusive; - = no result given; [ ] = remark or other dose. Hits are enriched below; roughly 2.3% of the tested compounds scored in any of these assays. Unless noted, calls come from the whole dose curve; as a rule, active = well fitted curve in the direction sought with a large enough effect; inconclusive = small, poorly fitted or top-dose-only effect, or another doubt; inactive = no such curve, though single readings can be large; an effect the other way counts as inactive or inconclusive.

SMILES | aSyn yeast inh | FUS yeast rescue | TDP-43 yeast inh | Chronic BCR inh | uPA surface inh | Abeta rescue
COc1ccc(S(=O)(=O)Nc2ccc3ccccc3c2)cc1C | 22.4µM | 0 | ? | 0 | - | 0
CCCCCC(=O)NNC(=S)NC(=O)c1ccc([N+](=O)[O-])cc1 | 22.4µM | 0 | 0[9.22 µM] | ? | 0 | ?
O=C(c1cnn(-c2ccccc2)c1)c1cc(Br)ccc1O | 0 | - | 0 | ? | 0 | 0
CC1(Cc2ccc3c(c2)OCO3)C(=O)Nc2c(Cl)ccc(Cl)c21 (stereo unspecified) | 22.4µM | 0 | ? | - | - | 0
CC(C(=O)Nc1ccccc1)N1C(=O)c2ccccc2C1=O (stereo unspecified) | 0 | 0 | 0 | 0 | 0 | 0
Cc1cccnc1NC(=S)Nc1ncccc1C | 0 | 0 | 0 | ? | 0 | 0
C[C@@H]1CC2[C@@H]3CC[C@H]4CC(=O)CC[C@]4(C)C3=CC[C@]2(C)[C@@]1(O)C(=O)CO (stereo partly specified) | 0 | 0 | 10µM | 0 | 0 | 0
CCc1nnc(SC(CC)C(=O)Nc2cc(C)ccc2C)c2cc3occc3n12 (stereo unspecified) | - | 0 | 0 | - | - | 0
C/C(=N\Nc1cc(-c2ccccc2)nc(-c2ccccc2)n1)c1ccc(O)c(C)c1 | 0 | 0 | 15.8µM | ? | 0 | 0
COc1ccc(C(=O)Nc2cc(C)on2)cc1 | 0 | 0 | 0 | 0 | 0 | 0
O=C1C=C(NCc2ccc(Cl)cc2)CC(c2ccco2)C1 (stereo unspecified) | 0 | 0 | ? | 0 | 0 | 0
CC(CNC(=O)CCCn1c(=O)c2cccn2c2ccc(F)cc21)c1ccccc1 (stereo unspecified) | - | ? | 25µM | - | - | 0
N#CC(Cc1ccc(OC(F)F)cc1)c1nc2ccccc2[nH]1 (stereo unspecified) | 0 | 0 | 0 | 0 | 0 | 0
Cc1c(Cl)cccc1-n1ncc(C(=O)N2CCc3ccccc3C2)c1C1CCN(C(=O)OC(C)(C)C)CC1 | - | 0 | 0 | - | - | 0
N#C/C(=C\c1ccccc1[N+](=O)[O-])c1nc(C2CC2)cs1 | 0 | - | 14µM | 0 | 0 | 0
COCCNc1nc(=S)[nH]c2cc(OC)c(OC)cc12 | 0 | 0 | 0 | 0 | 0 | 0
CC/C(=N/NC(=O)c1ccccc1)c1ccc(OCCN2CCOCC2)cc1 | 0 | - | 0 | ? | 0 | 0
Cc1ccc(C(=O)c2c3ccc([N+](=O)[O-])cc3[n+]([O-])n2CCC(N)=O)cc1 | 0 | 0 | 0 | 0 | 1.41µM | 0
O=C(Nc1ccc(F)cc1)c1ccc(Cn2nc(N3CCN(c4ccccc4)CC3)ccc2=O)o1 | - | ? | 22.4µM | - | - | 0
Cc1ccc(SCCN2CCC(NC(=O)OCc3ccccc3)CCC2=O)cc1 (stereo unspecified) | 0 | ? | 0 | 0 | 0 | 0
CC1(Cc2ccc3c(c2)OCO3)C(=O)Nc2ccc(-c3cccc(C(F)(F)F)c3)cc21 (stereo unspecified) | 0 | 0 | 0 | - | - | 0
c1ccc(-c2cn(-c3ccccc3)c3ncnc(N4CCCCC4)c23)cc1 | 0 | 0 | 18µM | 0 | 0 | 0
COc1cccc(-c2cccc(-c3nc(C(=O)Nc4ccc(-c5ccccc5)cc4)cc4c3[C@H](CCO)N(S(=O)C(C)(C)C)C4)c2)c1 (stereo partly specified) | 0 | 28.2µM | 0 | - | - | 0
CC(=O)NC1C(Oc2ccccc2C)OC(CO)C(O)C1O (stereo unspecified) | 0 | 0 | 0 | ? | 0 | 0
COc1ccc(-n2cc(-c3ccccc3)c3c(NC4CCCC4)ncnc32)cc1 | - | 0 | 22µM | ? | - | 0
SMILES | aSyn yeast inh | FUS yeast rescue | TDP-43 yeast inh | Chronic BCR inh | uPA surface inh | Abeta rescue
COc1ccc(-c2csc(Nc3ncccc3C)n2)cc1OC | 0 | 0 | 14µM | ? | 0 | 0
CCOCCC(=O)Nc1ncc(S(=O)(=O)c2ccc([N+](=O)[O-])cc2)s1 | 0 | 0 | 0 | - | - | 0
Cc1ccc(C23OCCN2CCn2nc4ccccc4c23)cc1 (stereo unspecified) | 0 | 0 | 0 | 0 | 0 | 0
COc1ccc(-c2noc(CSc3nc(N)c(-c4ccccc4)c(=O)[nH]3)n2)cc1OC | 0 | 0 | 0 | 21µM | 0 | 0
Cc1ccccc1-c1cccc([C@@H]2C[C@H]3[C@H](CON3C)CN2Cc2cc(Cl)cc(Cl)c2)c1 | 0 | 0 | 20µM | - | 0 | 0
COc1ccc2[nH]c3c(C)c4ccncc4c(C)c3c2c1 | 0 | 0 | - | ? | 1.78µM | 0
COc1ccc(C(=O)CSc2nnc(CNC(=O)c3ccco3)n2C)cc1OC | 0 | 0 | 0 | 0 | 0 | 0
Cc1ccc(C2CC(c3cccs3)=NN2C(=O)CSC2=NCCS2)cc1 (stereo unspecified) | 0 | 0 | ? | ? | 0 | 0
Cc1cccc(NC2=C(Cl)C(=O)OC2OC(C)C)c1 (stereo unspecified) | 0 | 0 | 12.6µM | 0 | 0 | 0
COc1cc(C(=O)N2CCN(c3ccc(C)cc3C)CC2)cc(OC)c1OC | 0 | 0 | ? | 0 | 3.2µM | 0
Cc1nnc(NC(=O)c2ccc(N3CCCC3=O)cc2)s1 | 0 | 0 | 0 | 0 | 0 | 0
CC(=O)Nc1cc2nn(-c3ccccc3)nc2cc1C | 0 | 0 | 0 | ? | 5.01µM | 0
CCC(=O)Nc1sc2c(c1C#N)CC(C)(CC)OC2 (stereo unspecified) | - | 0 | 11µM | 0 | 0 | 0
O=C(COC(=O)Cc1ccc(Cl)cc1Cl)Nc1ccccc1OC(F)F | 0 | 0 | 20µM | 0 | 0 | 0
O=Cc1ccc(N2Cc3ccccc3C2)cc1 | 0 | 0 | 3.2µM | ? | 0 | 0
COc1ccc(Nc2ccccc2NC(=O)c2ccccc2Br)cc1 | 0 | 0 | 16µM | 0 | 0 | 0
CCOCC(=O)Nc1c(C)n(C)n(-c2ccccc2)c1=O | - | - | - | 0 | - | -
CC(=O)Nc1ccc(N(CC(=O)NC2CCCC2)C(=O)CCC(=O)Nc2cc(C)on2)cc1 | 0 | 0 | 0 | 0 | 0 | 0
CCOC(=O)c1c(C)oc2nc(C)nc(NCC3CCN(Cc4ccc(F)cc4)CC3)c12 | - | 0 | 0 | - | - | 0
O=C1N[C@@H](Cc2ccccc2)COC(=O)[C@H](Cc2ccc(F)cc2)CC/C=C/C[C@H]1CC(=O)N(CCO)Cc1ccccc1 | 0 | 22µM | 0 | 0 | ? | 0
CCOc1ccccc1NS(=O)(=O)c1ccc(-c2cnc(C3CC3)o2)cc1 | 0 | 0 | ? | ? | 0 | 0
Cc1ccc(-n2c(C)nc3c(cnn3-c3ccc(C)c(C)c3)c2=O)cc1C | 0 | 0 | ? | 0 | 0 | 0
O=S(=O)(c1cccc2nsnc12)N1CCN(c2ccc(F)cc2)CC1 | 0 | 0 | 0[1.82 µM] | 0 | 0 | 0
O=C1c2ccccc2C(=O)N1CCC1(O)C(c2ccccc2)=Nc2ccccc21 (stereo unspecified) | 0 | 0 | 0 | - | 0 | 0
O=C(/C=C/c1ccc(F)cc1)c1ccccc1Br | ? | - | 16µM | 0 | 0 | 0
CC(=O)NC(c1cc(F)c2cccnc2c1O)C(C)C (stereo unspecified) | - | - | - | 0 | - | -
O=C(COC(=O)C1CCCCC1)Nc1ccccc1OC(F)F | 0 | 0 | 13µM | 0 | 0 | 0
COCCOC(=O)c1[nH]c2c(c1C)C(=O)CC(c1ccc(OC)c(OC)c1)C2 (stereo unspecified) | 0 | 0 | 0 | 0 | 0 | 0
CC1Cc2ccccc2N1C(=S)NC(=O)C1(C)CC1(Cl)Cl (stereo unspecified) | 0 | 0 | ? | 0 | 0 | 13µM
CCN(CC)S(=O)(=O)c1ccc2oc(C(=O)N3CCc4ccccc4C3)c(C)c2c1 | 0 | - | 0 | ? | 0 | 0
